KB-V1 MDR tox = kills drug-selected multidrug resistant KB-V1 cells; 400,000 tested, 3.4% active; KB-V1 MDR cells viability, CellTiter-Glo, 72 h; Potency, µM (doses to about 46.1 µM), hits mostly cytotoxic; also: nearly all actives have a fitted effect of over 60% in size
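Following 72 h at 37 degrees C with compound, KB-V1 cell viability was read by CellTiter-Glo luminescence, medium being phenol-red-free DMEM plus 10% FBS; concentration-response parameters came from normalized, curve-fitted qHTS data.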
DT40 TDP1 CPT = DT40-hTDP1 cell growth loss with CPT. chicken DT40 Tdp1-/-;hTDP1 cells + 20 nM CPT, ATP luminescence, 48 h. 420,000 tested, 12% active. Potency, µM (doses to about 46.2 µM), inactives show at the highest dose activity change, negative = growth inhibition, usual class: inhibitors. AID 686979; also: nearly all actives have a fitted effect of over 55% in size
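Chicken DT40 Tdp1-/- cells stably complemented with human TDP1 were seeded at 400 cells/well in medium containing 20 nM camptothecin, exposed to pin-transferred compounds, and grown at 37 °C for at least 48 hr. Viability was read as ATP luminescence.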
HT1080 IDH1KD tx = toxicity to HT-1080 IDH1 knockdown cells (counter line). HT-1080 IDH1 knockdown viability, ATP luminescence, 48 h. Potency, µM (top dose mostly 46.1 µM), without a hit: top-dose activity, negative = toxicity, hits mostly cytotoxic. 360,000 tested, 2% active. AID 686971;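 also: 0% = DMSO wells and -100% = cell-free medium wells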
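Assay cells: HT-1080 with IDH1 knockdown, 750 per well, RPMI/5% FBS. Exposure: 48 h at 37 °C following 2 h pre-incubation. Read: CellTiter-Glo luminescence; fitted concentration-response, curve class assigned.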
HT1080NT lethal = kills 2HG-producing HT-1080-NT fibrosarcoma cells | 360,000 tested, 1.6% active | HT-1080-NT fibrosarcoma viability, CellTiter-Glo ATP luminescence, 48 h | Potency, µM (doses to about 46.1 µM), inactives show top-dose activity, negative = less viability, usual class: cytotoxic;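 also: NT is the 2HG producing partner of a matched IDH1 knockdown line; 0% = DMSO-treated cells and -100% = media-only wells without cells; nearly all actives have a fitted effect of over 55% in size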
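Fibrosarcoma NT cells, 750 per well in 5% FBS RPMI, were exposed to compound for 48 hours. Viability: CellTiter-Glo luminescence.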
KB-3-1 cytotox = KB-3-1 parental cell cytotoxicity. KB-3-1 viability, CellTiter-Glo ATP luminescence, 72 h. Potency, µM (doses to about 46.1 µM), most hits filed as cytotoxic. 400,000 tested, 1.4% active; also: nearly all actives have a fitted effect of over 60% in size
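KB-3-1 parental drug-naive adenocarcinoma cells in DMEM/10% FBS, incubated 72 h at 37 C with pin-transferred compounds across a concentration series. Viability by CellTiter-Glo luminescence; concentration-response curves fitted after normalization.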
DT40 TDP1 no CPT = qHTS for Inhibitors of human tyrosyl-DNA phosphodiesterase 1 (TDP1): qHTS in cells in absence of CPT | DT40 Tdp1-/- hTDP1 cells, no CPT, ATP luminescence, 48 h | Potency, µM (top dose mostly 46.2 µM), for inactives: at the top dose activity change, negative = growth inhibition, usual class: inhibitors | 420,000 tested, 15% active; also: nearly all actives have a fitted effect of over 55% in size
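Chicken DT40 Tdp1-/- cells complemented with human TDP1, screened without camptothecin (DMSO vehicle only), 400 cells/well. Compounds pin-transferred, cells incubated at 37 °C for at least 48 hr. Growth read as ATP-dependent luminescence (CellTiter-Glo, 30 min at RT).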
The depositor's hits bear a star; i = inactive; ? = inconclusive; nt = not tested or not shown; ! = not active in a repeat; [ ] = dose if it differs, or a comment. Shown are actives, neighbours in structure and some others; about 19% of the full set was active somewhere. Calls follow the shape of the dose curve; as a rule, active = well fitted curve in the direction sought with a large enough effect; inconclusive = small, poorly fitted or top-dose-only effect, or another doubt; inactive = no such curve, though single readings can be large; an effect the other way counts as inactive or inconclusive. Unless noted, % is scaled to controls: 0 for no effect and ±100 for the full control effect; potency is read from the fitted curve at half-maximal effect.

SMILES	KB-V1 MDR tox	DT40 TDP1 CPT	HT1080 IDH1KD tx	HT1080NT lethal	KB-3-1 cytotox	DT40 TDP1 no CPT
CNc1ncnc2c1ncn2[C@H]1CN(Cc2cccnc2)C[C@@H](CO)O1	i	-10%	17%	29%	i	-13%
CC(C)c1ccc2[nH]c3c(c2c1)CCC/C3=N\NC(=O)c1ccncc1	?	23µM*	?	?	?	18µM*
CCCN(CCC)C(=O)Cn1nnc2sc(-c3ccccc3)cc2c1=O	i	-3%	nt	nt	i	-1%
Cc1cc(NC(=O)CN2C(=O)S/C(=C\c3ccccc3)C2=O)no1	i	-12%	-2%	-1%	i	-8%
COCC(=O)Nc1cc(C(=O)N2CCCC2c2nccs2)c2c(c1)nc(-c1ccncc1)n2C (stereo not given)	nt	22%	nt	nt	nt	-15%
O=C(Cc1ccc(Br)cc1)NC1CCCc2ccccc21 (stereo not given)	i	?	-24%	-5%	i	?
Nc1cc(Cc2ccccc2)ccc1O	18µM*	23µM*	-4%	0%	i	?
COc1ccc(C(C)(O)c2nc(-c3ccccc3)cs2)cc1 (stereo not given)	?	18µM*	16µM*	?	?	13µM*
O=C(N/N=C/c1cccnc1)c1cc(O)c(O)c(O)c1	i	?	-19%	-9%	i	?
O=C(NCC(=O)N(CC1CCCO1)C(C(=O)NC1CCCC1)c1cccnc1)c1ccco1 (stereo not given)	i	0%	21%	11%	i	-1%
CC1CCCCC1NC(=O)COC(=O)CNC(=O)c1cccc(F)c1 (stereo not given)	i	13%	14%	9%	i	3%
CCNC(=O)C1(C)CCCN(C(=O)Cc2ccc(OC)c(OC)c2)C1 (stereo not given)	i	4%	6%	18%	i	-12%
CCOc1ccc2nc(NC(=O)c3ccc(C)o3)sc2c1	?	?	?	-9%	?	18µM*
Cc1cccc(C(=O)Nc2cccc3cccnc23)c1	i	7%	0%	3%	i	-18%
COc1ccc(CNC(=O)CCc2c(C)c3cc4c(C)coc4cc3oc2=O)cc1	i	?	nt	nt	i	15µM*
CCN(CC)C(=O)c1sc(NC(=O)C(C)Sc2nc(-c3ccccc3)cc(C(F)(F)F)n2)c(C(=O)OC)c1C (stereo not given)	nt	7.3µM*	nt	nt	nt	7.3µM*
N#CCCn1c(=O)c(-c2cccs2)nc2cnc(Oc3cccc(Cl)c3)nc21	nt	-15%	nt	nt	nt	?
COc1ccc(Nc2c(-c3cc4ccccc4o3)nc3nc(C)cc(C)n23)cc1	?	?	-12%	-15%	i	?
CS(=O)(=O)c1ccccc1C(=O)Nc1ccc(S(=O)(=O)N2CCCC2)cc1	i	?	4%	16%	i	-16%
CCOC(=O)c1c(NC(=O)CSc2nnc(-c3cccnc3)o2)sc(C(C)=O)c1C	i	?	-1%	-1%	i	21µM*
CSc1nc2ccccc2cc1/C=C(\C#N)c1cccc(Cl)c1	?	?	4.6µM*	4.6µM*	21µM*	?
CCOc1ccc2nc(CN3CCN(Cc4ccsc4)C(CCO)C3)ccc2c1 (stereo not given)	i	?	2%	-2%	i	18µM*
CCOc1ccccc1NC(=O)Cn1c(=O)n(Cc2ccco2)c(=O)c2ccc(C(=O)NC3CCCC3)cc21	i	?	nt	nt	i	23µM*
Cc1cccc(NC(=O)C2=C(O)c3ccccc3N(C)S2(=O)=O)c1	?	?	2%	-4%	?	15µM*
C=CCn1c(SCC(=O)Nc2sccc2C(N)=O)nc2sc(CC)cc2c1=O	i	?	?	?	?	26µM*
